# Test results from the supplement of paper PMC11732987, “Enantioselective OTUD7B fragment discovery through chemoproteomics screening and high-throughput optimisation” (Communications Chemistry, 2025).
# A number with no mark means an inactive call.
# How the values were obtained:
# Test in all cases: log2 ratio of Biotin-Ahx-Ub-VS probe labelling (fragment/DMSO); higher = less target engagement (more negative = stronger competition), active = hit call of the paper (q ≤ 0.05, log2 ratio ≤ -1)
# Settings in all cases: compound concentration: 200 uM; treatment time: 3 h
# [1] = molecular target: T1, USP19 (UniProt O94966)
# T1 sequence (whole entry): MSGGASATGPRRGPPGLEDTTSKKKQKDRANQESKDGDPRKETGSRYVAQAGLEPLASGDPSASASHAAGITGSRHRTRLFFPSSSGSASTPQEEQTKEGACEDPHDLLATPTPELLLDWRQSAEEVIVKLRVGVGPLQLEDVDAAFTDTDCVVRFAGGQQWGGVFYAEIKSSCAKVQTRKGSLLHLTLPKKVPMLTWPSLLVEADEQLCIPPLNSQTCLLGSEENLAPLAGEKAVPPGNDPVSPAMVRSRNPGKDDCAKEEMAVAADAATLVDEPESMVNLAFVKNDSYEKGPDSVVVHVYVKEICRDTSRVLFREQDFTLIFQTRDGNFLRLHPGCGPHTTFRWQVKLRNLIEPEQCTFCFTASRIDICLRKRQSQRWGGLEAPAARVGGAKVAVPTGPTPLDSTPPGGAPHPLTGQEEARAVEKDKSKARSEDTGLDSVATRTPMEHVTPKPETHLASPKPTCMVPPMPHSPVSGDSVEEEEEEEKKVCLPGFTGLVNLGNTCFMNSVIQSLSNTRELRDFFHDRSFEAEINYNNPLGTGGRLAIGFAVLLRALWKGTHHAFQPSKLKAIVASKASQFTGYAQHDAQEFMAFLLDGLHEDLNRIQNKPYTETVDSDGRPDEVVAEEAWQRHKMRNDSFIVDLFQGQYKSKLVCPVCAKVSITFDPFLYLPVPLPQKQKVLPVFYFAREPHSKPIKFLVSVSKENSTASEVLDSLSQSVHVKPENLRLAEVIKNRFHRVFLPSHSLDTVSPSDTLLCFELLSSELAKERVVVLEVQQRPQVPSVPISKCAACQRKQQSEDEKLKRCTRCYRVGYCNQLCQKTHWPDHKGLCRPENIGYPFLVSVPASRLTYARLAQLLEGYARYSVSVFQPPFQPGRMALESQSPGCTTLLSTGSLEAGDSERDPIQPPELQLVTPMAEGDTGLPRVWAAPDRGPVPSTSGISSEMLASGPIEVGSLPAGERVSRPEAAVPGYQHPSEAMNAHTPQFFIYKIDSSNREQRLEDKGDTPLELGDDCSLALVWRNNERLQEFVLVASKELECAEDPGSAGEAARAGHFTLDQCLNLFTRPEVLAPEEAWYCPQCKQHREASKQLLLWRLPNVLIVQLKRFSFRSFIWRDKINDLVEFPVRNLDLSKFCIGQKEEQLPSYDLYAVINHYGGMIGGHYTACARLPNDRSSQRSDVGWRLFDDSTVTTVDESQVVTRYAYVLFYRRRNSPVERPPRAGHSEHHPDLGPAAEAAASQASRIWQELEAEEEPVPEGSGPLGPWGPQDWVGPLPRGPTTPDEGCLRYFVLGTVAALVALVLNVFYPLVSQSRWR
# How it was run: (§1)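 Using Biotin-Ahx-Ub-VS at 0.5 µM final for 1 h, DUBs were labelled in HEK293T lysate (495 µg per sample) that had first been treated in triplicate with fragment at 200 µM or vehicle for 3 h. NeutrAvidin enrichment, LysC and trypsin digestion and diaPASEF LC-MS/MS followed. Spectronaut label-free quantities were global-median-normalised. Values are average log2 fragment/vehicle ratios by unpaired t-test, using proteins with ≥2 unique peptides.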
# [2] = molecular target: T2, USP22 (UniProt Q9UPT9)
# T2 sequence (whole entry): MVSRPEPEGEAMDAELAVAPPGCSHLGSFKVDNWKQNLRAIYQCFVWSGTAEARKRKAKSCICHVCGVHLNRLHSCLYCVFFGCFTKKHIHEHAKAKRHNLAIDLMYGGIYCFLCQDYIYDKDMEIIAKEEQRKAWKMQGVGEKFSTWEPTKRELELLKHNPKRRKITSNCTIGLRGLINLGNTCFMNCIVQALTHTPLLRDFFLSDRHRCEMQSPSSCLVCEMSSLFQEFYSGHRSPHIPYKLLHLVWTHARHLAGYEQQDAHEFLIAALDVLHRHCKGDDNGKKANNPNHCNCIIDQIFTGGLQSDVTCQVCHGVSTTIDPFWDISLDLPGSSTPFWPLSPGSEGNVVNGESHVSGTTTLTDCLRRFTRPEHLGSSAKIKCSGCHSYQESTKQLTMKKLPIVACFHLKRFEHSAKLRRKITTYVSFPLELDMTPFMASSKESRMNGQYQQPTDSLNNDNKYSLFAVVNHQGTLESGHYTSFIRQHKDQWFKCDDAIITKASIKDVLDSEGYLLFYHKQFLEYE
# How it was run: as §1
# [3] = molecular target: USP24 (UniProt Q9UPU5)
# USP24, sequence (Q9UPU5 whole entry): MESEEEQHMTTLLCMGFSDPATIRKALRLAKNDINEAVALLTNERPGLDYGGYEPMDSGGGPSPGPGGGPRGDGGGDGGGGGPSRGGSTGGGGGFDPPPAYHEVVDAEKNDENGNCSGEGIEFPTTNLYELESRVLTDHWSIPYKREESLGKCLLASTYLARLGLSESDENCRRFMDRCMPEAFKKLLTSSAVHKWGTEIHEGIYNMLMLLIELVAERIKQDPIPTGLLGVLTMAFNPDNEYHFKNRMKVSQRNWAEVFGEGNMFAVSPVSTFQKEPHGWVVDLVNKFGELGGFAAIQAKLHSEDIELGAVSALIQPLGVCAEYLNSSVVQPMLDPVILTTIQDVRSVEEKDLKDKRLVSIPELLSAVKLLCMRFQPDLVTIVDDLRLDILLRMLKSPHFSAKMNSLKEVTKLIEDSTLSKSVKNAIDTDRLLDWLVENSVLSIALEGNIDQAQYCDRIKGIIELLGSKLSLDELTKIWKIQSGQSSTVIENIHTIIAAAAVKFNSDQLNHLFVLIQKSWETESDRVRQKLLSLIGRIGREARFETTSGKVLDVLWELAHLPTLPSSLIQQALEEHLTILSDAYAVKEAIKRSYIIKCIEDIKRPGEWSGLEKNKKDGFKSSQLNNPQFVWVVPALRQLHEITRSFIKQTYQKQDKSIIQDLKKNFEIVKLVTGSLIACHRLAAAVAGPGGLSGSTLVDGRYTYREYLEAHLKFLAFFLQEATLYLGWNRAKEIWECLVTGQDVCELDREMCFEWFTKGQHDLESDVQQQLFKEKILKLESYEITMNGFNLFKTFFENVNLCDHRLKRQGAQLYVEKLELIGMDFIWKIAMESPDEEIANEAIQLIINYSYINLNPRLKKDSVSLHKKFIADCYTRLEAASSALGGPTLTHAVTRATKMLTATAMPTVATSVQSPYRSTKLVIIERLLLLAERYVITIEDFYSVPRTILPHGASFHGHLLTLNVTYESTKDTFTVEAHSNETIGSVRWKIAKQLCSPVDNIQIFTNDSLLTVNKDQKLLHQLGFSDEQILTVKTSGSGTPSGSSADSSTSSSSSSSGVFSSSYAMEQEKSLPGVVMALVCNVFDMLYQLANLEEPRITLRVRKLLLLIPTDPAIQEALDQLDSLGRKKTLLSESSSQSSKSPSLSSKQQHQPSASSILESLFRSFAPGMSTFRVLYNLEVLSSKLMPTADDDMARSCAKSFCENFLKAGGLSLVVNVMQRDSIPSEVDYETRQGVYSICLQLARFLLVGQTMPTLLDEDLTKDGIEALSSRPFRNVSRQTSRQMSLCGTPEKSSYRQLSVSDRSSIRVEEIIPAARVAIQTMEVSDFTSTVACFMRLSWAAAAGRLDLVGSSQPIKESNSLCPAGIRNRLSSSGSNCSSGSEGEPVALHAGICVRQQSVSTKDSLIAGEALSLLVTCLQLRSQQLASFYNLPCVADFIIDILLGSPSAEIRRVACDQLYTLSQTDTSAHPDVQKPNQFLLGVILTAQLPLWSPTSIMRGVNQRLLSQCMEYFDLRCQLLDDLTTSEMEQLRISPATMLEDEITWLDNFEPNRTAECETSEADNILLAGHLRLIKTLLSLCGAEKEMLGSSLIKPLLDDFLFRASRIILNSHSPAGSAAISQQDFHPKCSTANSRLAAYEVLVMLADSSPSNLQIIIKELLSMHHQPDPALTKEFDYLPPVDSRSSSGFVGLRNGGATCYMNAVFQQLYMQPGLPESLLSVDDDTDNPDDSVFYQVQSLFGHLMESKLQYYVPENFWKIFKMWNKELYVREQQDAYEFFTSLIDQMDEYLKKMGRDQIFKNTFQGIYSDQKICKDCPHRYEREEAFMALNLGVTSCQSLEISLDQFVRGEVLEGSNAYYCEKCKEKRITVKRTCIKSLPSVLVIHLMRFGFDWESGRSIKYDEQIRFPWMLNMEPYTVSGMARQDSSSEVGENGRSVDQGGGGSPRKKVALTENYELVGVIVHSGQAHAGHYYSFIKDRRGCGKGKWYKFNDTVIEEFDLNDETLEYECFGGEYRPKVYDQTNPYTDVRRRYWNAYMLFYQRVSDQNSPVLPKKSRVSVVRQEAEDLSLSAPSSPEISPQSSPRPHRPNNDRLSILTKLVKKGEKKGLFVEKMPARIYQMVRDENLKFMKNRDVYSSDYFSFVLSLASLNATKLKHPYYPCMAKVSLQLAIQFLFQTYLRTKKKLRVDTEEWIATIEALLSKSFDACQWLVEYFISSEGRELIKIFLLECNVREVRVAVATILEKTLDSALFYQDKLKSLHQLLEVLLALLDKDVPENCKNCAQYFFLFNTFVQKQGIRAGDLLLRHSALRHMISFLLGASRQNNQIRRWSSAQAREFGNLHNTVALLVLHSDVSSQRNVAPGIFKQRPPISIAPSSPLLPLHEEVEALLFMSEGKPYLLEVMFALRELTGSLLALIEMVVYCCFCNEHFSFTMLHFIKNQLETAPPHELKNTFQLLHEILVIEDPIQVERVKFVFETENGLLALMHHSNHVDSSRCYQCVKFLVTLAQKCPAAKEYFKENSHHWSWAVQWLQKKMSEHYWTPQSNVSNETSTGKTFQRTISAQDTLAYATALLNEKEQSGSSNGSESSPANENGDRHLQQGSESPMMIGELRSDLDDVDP
# How it was run: as §1
# [4] = molecular target: T3, USP25 (UniProt Q9UHP3)
# T3 sequence (whole entry): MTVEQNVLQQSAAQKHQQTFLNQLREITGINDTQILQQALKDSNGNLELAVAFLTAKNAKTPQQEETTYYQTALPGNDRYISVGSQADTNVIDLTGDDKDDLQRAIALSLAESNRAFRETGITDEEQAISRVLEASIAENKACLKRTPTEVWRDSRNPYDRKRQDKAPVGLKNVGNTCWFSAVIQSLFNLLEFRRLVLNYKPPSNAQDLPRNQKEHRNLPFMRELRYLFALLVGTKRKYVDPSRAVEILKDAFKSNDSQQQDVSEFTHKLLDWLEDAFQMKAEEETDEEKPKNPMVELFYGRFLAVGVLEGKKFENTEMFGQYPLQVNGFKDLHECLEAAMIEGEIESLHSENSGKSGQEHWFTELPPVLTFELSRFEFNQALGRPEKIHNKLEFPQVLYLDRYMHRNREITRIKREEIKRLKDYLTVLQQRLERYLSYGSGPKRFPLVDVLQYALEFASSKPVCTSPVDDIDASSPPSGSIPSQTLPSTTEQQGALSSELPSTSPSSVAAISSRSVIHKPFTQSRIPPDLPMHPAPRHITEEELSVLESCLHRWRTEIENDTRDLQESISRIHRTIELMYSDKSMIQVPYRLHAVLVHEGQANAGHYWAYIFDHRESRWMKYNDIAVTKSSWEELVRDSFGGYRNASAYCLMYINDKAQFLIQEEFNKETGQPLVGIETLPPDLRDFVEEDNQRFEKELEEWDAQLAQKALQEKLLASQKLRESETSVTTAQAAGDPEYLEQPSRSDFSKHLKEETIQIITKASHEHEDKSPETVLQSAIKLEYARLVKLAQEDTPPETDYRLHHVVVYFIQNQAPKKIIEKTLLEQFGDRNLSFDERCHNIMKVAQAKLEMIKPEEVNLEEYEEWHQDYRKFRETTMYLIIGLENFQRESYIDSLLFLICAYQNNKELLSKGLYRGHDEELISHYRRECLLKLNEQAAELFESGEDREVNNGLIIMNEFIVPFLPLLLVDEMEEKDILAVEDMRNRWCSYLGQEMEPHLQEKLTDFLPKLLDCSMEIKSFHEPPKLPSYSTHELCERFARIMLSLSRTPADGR
# How it was run: as §1
# [5] = molecular target: T4, USP28 (UniProt Q96RU2)
# T4 sequence (whole entry): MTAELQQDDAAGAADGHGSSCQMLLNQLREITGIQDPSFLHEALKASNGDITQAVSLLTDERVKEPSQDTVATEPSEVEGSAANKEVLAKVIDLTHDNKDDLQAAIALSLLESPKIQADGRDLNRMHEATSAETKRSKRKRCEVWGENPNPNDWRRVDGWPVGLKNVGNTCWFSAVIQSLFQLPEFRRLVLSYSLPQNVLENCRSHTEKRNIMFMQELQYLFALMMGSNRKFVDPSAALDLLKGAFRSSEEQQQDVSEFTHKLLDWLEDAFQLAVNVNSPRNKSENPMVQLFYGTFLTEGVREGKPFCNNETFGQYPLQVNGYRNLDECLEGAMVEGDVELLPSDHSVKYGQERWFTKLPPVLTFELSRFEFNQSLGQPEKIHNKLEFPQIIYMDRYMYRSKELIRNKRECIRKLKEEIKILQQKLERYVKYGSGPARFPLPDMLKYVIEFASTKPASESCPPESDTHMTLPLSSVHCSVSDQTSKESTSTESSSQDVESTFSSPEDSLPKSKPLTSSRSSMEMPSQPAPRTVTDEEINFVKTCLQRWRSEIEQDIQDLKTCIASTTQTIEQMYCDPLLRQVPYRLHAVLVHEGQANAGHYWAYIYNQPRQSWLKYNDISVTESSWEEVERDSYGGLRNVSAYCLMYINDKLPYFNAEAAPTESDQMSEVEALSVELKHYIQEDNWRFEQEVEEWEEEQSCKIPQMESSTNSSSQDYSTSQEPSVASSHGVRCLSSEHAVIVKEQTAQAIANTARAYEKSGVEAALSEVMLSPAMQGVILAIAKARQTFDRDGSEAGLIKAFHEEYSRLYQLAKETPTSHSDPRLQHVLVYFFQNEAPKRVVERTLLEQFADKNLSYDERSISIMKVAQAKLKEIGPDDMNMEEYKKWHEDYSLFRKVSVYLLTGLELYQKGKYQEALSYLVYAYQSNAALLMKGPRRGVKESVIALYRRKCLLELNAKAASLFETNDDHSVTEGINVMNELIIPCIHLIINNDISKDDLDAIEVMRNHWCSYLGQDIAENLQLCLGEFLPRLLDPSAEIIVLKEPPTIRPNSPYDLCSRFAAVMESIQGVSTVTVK
# How it was run: as §1
compound,measurement,setting,value
CS(=O)(=O)c1ccc(NC(=O)CCl)cc1,log2 ratio of Biotin-Ahx-Ub-VS probe labelling,[1],-0.223
same,log2 ratio of Biotin-Ahx-Ub-VS probe labelling,[2],0.107
same,log2 ratio of Biotin-Ahx-Ub-VS probe labelling,[3],-0.247
same,log2 ratio of Biotin-Ahx-Ub-VS probe labelling,[4],-1.74 (active)
same,log2 ratio of Biotin-Ahx-Ub-VS probe labelling,[5],-1.38 (active)
